Tcruzi_prolif: T. cruzi intracellular proliferation inhibitors, primary screen, cell-based, beta-gal Tulahuen parasites, NIH3T3 host, luminescence. T. cruzi beta-gal in NIH3T3, GalScreen luminescence, 90 h. inhibition, % at 8.34 µM. 5.9% of 77,000 active;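 active means mean inhibition above about 93%, with at least 55% of replicates each passing it, limit read from the data, passing the limit was not always enough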
C_diff_HTS: C. difficile growth inhibitors, primary screen, HTS; Clostridium difficile clinical isolate growth, OD600, 24 h; active compounds read low; growth activity, negative = inhibition, % at 16 µg/mL (by protocol); 0.25% of 86,000 active;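 active means mean growth activity at or below -80% and every replicate also at or below -80%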;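 further: 0% = DMSO wells and -100% = levofloxacin 16 µg/mL wells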
Pf_Dd2_growth: P. falciparum Dd2 growth inhibitors, primary screen, SYBR Green fluorescence, single dose replicates | 2.3% of 94,000 active | 72 h; active compounds read low | AID 1159554, 2015 | activity change, % at 10 µM; in the data active means activity change below about -80%
* marks the source's active call; other numbers are inactive results; ? = inconclusive; . = no result given. Rows were chosen to be rich in hits. Some 6.8% of all compounds tested hit in one or more screens of this group.

SMILES Tcruzi_prolif C_diff_HTS Pf_Dd2_growth
CO[C@@H]1CN(C)C(=O)c2cc(NC(=O)C3CCC3)ccc2OC[C@H](C)N(Cc2ccccn2)C[C@@H]1C -50 1 56
Cc1ccccc1S(=O)(=O)N(C)C[C@@H]1OCc2ccccc2-c2c(n(C)c3ccccc23)C(=O)N([C@@H](C)CO)C[C@H]1C 62 . ?
COc1cccc(CN2CCC3(CC2)CN(C(=O)C2CC2)[C@H](CO)c2c3c3ccc(OC)cc3n2C)c1 . 3 -85*
COc1ccc(CN(C)C[C@@H]2Oc3ccc(NC(=O)CCCCCC(=O)Nc4ccccc4N)cc3CC(=O)N([C@H](C)CO)C[C@@H]2C)cc1 . 2 -85*
CC(C)NC(=O)N1CCCCN2[C@H](C1)[C@@H](c1ccc(C#Cc3ccccc3F)cc1)[C@@H]2CO 89 4 -28
COc1ccc2c3c(n(C)c2c1)[C@@H](CO)N(CC1CCCC1)CC31CCN(C(=O)CN(C)C)CC1 . 5 -85*
O=C(NCC[C@H]1CC[C@@H](NS(=O)(=O)c2ccccc2F)[C@@H](CO)O1)c1ccc(F)cc1 -73 . -10
CCNC(=O)[C@H]1[C@H](CO)[C@H]2Cn3c(ccc(-c4cccc(OC)c4)c3=O)[C@H]2N1C(=O)NC(C)C 7 -1 5
Cc1noc(C)c1NC(=O)Nc1ccc2c(c1)C(=O)N([C@H](C)CO)C[C@H](C)[C@@H](CN(C)Cc1ccc(Cl)c(Cl)c1)OCCCC[C@@H](C)O2 -31 5 -32
CN(C)CC#Cc1ccc([C@H]2[C@@H](CO)N3CCCCN(C(=O)Nc4ccccc4F)C[C@@H]23)cc1 33 -1 5
O=C(C1CCC1)N1CC2(C1)[C@@H](c1ccccc1)[C@@H](CO)N2CC1CCCC1 . 18 -26
CNC[C@H]1Oc2ncc(C#Cc3cccc(OC)c3)cc2C(=O)N([C@H](C)CO)C[C@H]1C 76 0 -83*
CCCN(C)C[C@H]1Oc2ncc(C#Cc3ccc(OC)cc3)cc2C(=O)N([C@H](C)CO)C[C@H]1C . -5 -84*
O=C(Nc1ccccc1F)N1CCCCN2[C@H](C1)[C@@H](c1ccc(/C=C/c3ccccc3)cc1)[C@@H]2CO 84 38 3
COc1ccc(S(=O)(=O)Nc2ccc3c(c2)CC(=O)N([C@H](C)CO)C[C@H](C)[C@@H](CN(C)C(=O)Nc2ccc(C(F)(F)F)cc2)O3)cc1 11 1 -5
N#C[C@H]1[C@@H](c2ccc(C#CC3CC3)cc2)[C@@H](CO)N1C(=O)Nc1ccc(F)cc1 34 -1 33
C[C@@H]1CN([C@H](C)CO)C(=O)Cc2cc(NC(=O)Cc3ccccc3)ccc2O[C@@H]1CN(C)C(=O)Nc1cccc2ccccc12 73 1 2
C[C@@H]1CN([C@H](C)CO)C(=O)c2cc(C#Cc3cccc(F)c3)cnc2O[C@@H]1CN(C)C(=O)C1CCCCC1 115 . -88*
Cc1noc(C)c1S(=O)(=O)Nc1ccc2c(c1)C(=O)N([C@@H](C)CO)C[C@@H](C)[C@@H](CN(C)S(=O)(=O)c1ccc(Cl)cc1)OCCCC[C@H](C)O2 61 10 -92*
COCC#Cc1ccc([C@@H]2[C@@H](CO)N3CCCCN(S(=O)(=O)c4ccccc4F)C[C@H]23)cc1 87 -8 -53
COc1ccccc1NC(=O)N1CCCCN2[C@H](CO)[C@H](c3ccc(-c4cccc(C)c4)cc3)[C@H]2C1 75 -65 -86*
CC(C)C#Cc1ccc2c(c1)O[C@H](CN(C)C(=O)c1ccccc1)[C@@H](C)CN([C@@H](C)CO)S2(=O)=O 85 29 -61
CCCC#Cc1cnc2c(c1)C(=O)N([C@H](C)CO)C[C@H](C)[C@@H](CN(C)C(=O)Nc1cc(F)ccc1F)O2 . -18 -63
Cc1ccc(S(=O)(=O)N(C)C[C@@H]2OCCCC[C@H](C)Oc3ccc(NC(=O)Nc4ccc(F)cc4)cc3C(=O)N([C@@H](C)CO)C[C@@H]2C)cc1 . . -83*
CO[C@@H]1CN(C)C(=O)c2cc(NC(C)=O)ccc2OC[C@@H](C)N(C(=O)CN2CCOCC2)C[C@H]1C -7 . 22
CCC(=O)N1CC(=O)N2[C@@H](CO)[C@H](c3ccc(C#CCc4ccccc4)cc3)[C@@H]2C1 . -16 -85*
O=C(Nc1cc(F)ccc1F)N1CCCCN2[C@H](CO)[C@H](c3ccc(C4=CCCCC4)cc3)[C@@H]2C1 82 -9 24
Cc1noc(C)c1S(=O)(=O)N(C)C[C@@H]1OCCCC[C@H](C)Oc2ccc(NC(=O)Nc3ccc(C(F)(F)F)cc3)cc2C(=O)N([C@H](C)CO)C[C@H]1C 92 31 -50
